Data as given in PubChem BioAssay AID1159580 (chemical genetic matrix, 2015).
Values joined by “and” are separate entries in the source; they are usually repeats but may differ in a detail not shown here. Equal entries are not always repeated. Among all 5,500 compounds or so, about 2,000 (36%) were called active. Inconclusive results (about 18%) are left out. No stated cut-off is given here; in the data, active means normalized growth mostly below about 0.91 (no sharp cut-off); inconclusive means no clear call, values can overlap the other calls; inactive means mostly above about 0.92. Some of the results follow.

Experiment: chemical genetic growth profiling, strain panel (AID 1159580);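 further: tested at 20 µM; growth read once vehicle control cultures reached saturation at 30 °C; 1 = growth at the plate median or of vehicle wells; lower values mean less growth of the strain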
Details: S. cerevisiae deletion strains, growth OD

Measured: normalized growth

O=C(O)C1CC([C@@H]2CCCCN2)CN2CCCCC12 (some centres not stated)
inactive: locus YAL021C, strain ccr4, hits give low values 1.02 | locus YAL026C, strain drs2, hits give low values 0.967 | locus YAL030W, strain snc1, hits give low values 0.972 | locus YBL061C, strain skt5, hits give low values 0.985 | locus YBR009C, strain hhf1, hits give low values 0.924 | locus YBR021W, strain FUR4, hits give low values 1.08 | locus YBR023C, strain chs3, hits give low values 1.01 | locus YBR171W, strain sec66, hits give low values 0.974 | locus YBR229C, strain ROT2, hits give low values 1.01 | locus YBR231C, strain swc5, hits give low values 0.981 | locus YBR279W, strain paf1, hits give low values 0.995 | locus YCL011C, strain gbp2, hits give low values 0.953 | locus YCL016C, strain dcc1, hits give low values 0.989 | locus YCL029C, strain bik1, hits give low values 0.969 | locus YCL061C, strain MRC1, hits give low values 0.983 | locus YCL069W, strain vba3, hits give low values 0.969 | locus YCR088W, strain abp1, hits give low values 0.987 | locus YDL005C, strain med2, hits give low values 0.972 | locus YDL035C, strain GPR1, hits give low values 1.01 | locus YDL040C, strain nat1, hits give low values 0.981 | locus YDL074C, strain BRE1, hits give low values 1.04 | locus YDL101C, strain DUN1, hits give low values 1.03 | locus YDL134C, strain PPH21, hits give low values 1.1 | locus YDL185W, strain tfp1, hits give low values 0.968 | locus YDL192W, strain arf1, hits give low values 0.967 | locus YDR001C, strain nth1, hits give low values 0.97 | locus YDR069C, strain doa4, hits give low values 0.97 | locus YDR101C, strain arx1, hits give low values 0.984 | locus YDR137W, strain rgp1, hits give low values 0.978 | locus YDR159W, strain sac3, hits give low values 0.958 | locus YDR162C, strain NBP2, hits give low values 1.08 | locus YDR195W, strain ref2 0.924 | locus YDR297W, strain sur2, hits give low values 0.984 | locus YDR318W, strain mcm21, hits give low values 0.98 | locus YDR334W, strain swr1, hits give low values 0.963 | locus YDR335W, strain msn5, hits give low values 0.983 | locus YDR388W, hits give low values 0.986 | locus YDR392W, strain spt3, hits give low values 0.902 | locus YDR502C, strain sam2, hits give low values 0.993 | locus YEL003W, strain gim4, hits give low values 0.98 | locus YEL037C, strain rad23, hits give low values 0.987 | locus YEL061C, strain CIN8 (second series), hits give low values 0.97 | locus YEL061C, strain CIN8, hits give low values 1.01 | locus YER015W, strain faa2, hits give low values 0.997 | locus YER016W, strain bim1, hits give low values 0.993 | locus YER110C, hits give low values 0.992 | locus YER111C, strain swi4, hits give low values 0.965 | locus YER155C, strain BEM2 (second series), hits give low values 0.968 | locus YER155C, strain BEM2, hits give low values 1.01 | locus YER167W, strain BCK2, hits give low values 1.02 | locus YFR010W, strain ubp6, hits give low values 0.969 | locus YGL078C, strain dbp3, hits give low values 0.993 | locus YGL086W, strain mad1, hits give low values 1.03 | locus YGL167C, strain pmr1, hits give low values 0.957 | locus YGL173C, strain kem1, hits give low values 0.979 | locus YGL227W, strain vid30, hits give low values 0.959 | locus YGL240W, strain doc1, hits give low values 0.959 | locus YGL248W, strain PDE1, hits give low values 1.04 | locus YGL253W, strain hxk2, hits give low values 0.999 | locus YGR078C, strain PAC10, hits give low values 1.06 | locus YGR135W, strain pre9, hits give low values 0.979 | locus YGR229C, strain SMI1, hits give low values 1.08 | locus YGR252W, strain gcn5, hits give low values 1.05 | locus YHR013C, strain ard1, hits give low values 0.93 | locus YHR027C, strain rpn1, hits give low values 0.971 | locus YHR030C, strain SLT2, hits give low values 0.997 and 0.989 | locus YHR079C, strain IRE1 (second series), hits give low values 0.998 | locus YHR079C, strain IRE1, hits give low values 0.998 | locus YHR094C, strain hxt1, hits give low values 0.978 | locus YHR129C, strain ARP1, hits give low values 1.01 | locus YHR142W, strain chs7, hits give low values 1.01 | locus YHR200W, strain rpn10, hits give low values 0.968 | locus YIL066C, strain RNR3, hits give low values 1.05 | locus YIL073C, strain SPO22, hits give low values 0.984 | locus YIL125W, strain kgd1, hits give low values 0.993 | locus YIR030C, strain dcg1, hits give low values 0.985 | locus YJL092W, strain hpr5, hits give low values 0.976 | locus YJL095W, strain BCK1 (second series), hits give low values 1 | locus YJL095W, strain BCK1, hits give low values 1.08 and 1.04 | locus YJL115W, strain asf1, hits give low values 0.978 | locus YJL129C, strain trk1, hits give low values 0.973 | locus YJL134W, strain LCB3, hits give low values 1 | locus YJL154C, strain vps35, hits give low values 0.986 | locus YJL164C, strain tpk1, hits give low values 0.997 | locus YJL166W, strain qcr8, hits give low values 0.995 | locus YJL168C, strain set2, hits give low values 0.986 | locus YJL187C, strain SWE1 (second series), hits give low values 1.04 | locus YJL187C, strain SWE1, hits give low values 0.976 | locus YJR043C, strain POL32, hits give low values 1.04 | locus YJR066W, strain TOR1, hits give low values 0.941 | locus YJR075W, strain HOC1, hits give low values 1.03 | locus YKL009W, strain mrt4, hits give low values 0.968 | locus YKL068W, hits give low values 0.99 | locus YKL085W, strain MDH1 (second series), hits give low values 1.01 | locus YKL085W, strain MDH1, hits give low values 1.01 | locus YKL160W, strain elf1, hits give low values 1.01 | locus YKR001C, strain vps1, hits give low values 1.02 | locus YKR026C, strain gcn3, hits give low values 0.973 | locus YKR091W, strain srl3, hits give low values 0.956 | locus YLL001W, strain dnm1, hits give low values 1.01 | locus YLL026W, hits give low values 0.999 | locus YLL041C, strain sdh2, hits give low values 0.997 | locus YLR027C, strain aat2, hits give low values 0.972 | locus YLR039C, strain RIC1, hits give low values 1.01 | locus YLR058C, strain SHM2, hits give low values 1.02 | locus YLR102C, strain apc9, hits give low values 0.998 | locus YLR113W, strain HOG1, hits give low values 1.02 | locus YLR221C, strain rsa3, hits give low values 0.993 | locus YLR258W, strain gsy2, hits give low values 0.982 | locus YLR262C, strain YPT6 (second series), hits give low values 0.978 | locus YLR262C, strain YPT6, hits give low values 1.04 | locus YLR268W, strain sec22, hits give low values 1.02 | locus YLR320W, strain mms22, hits give low values 0.984 | locus YLR330W, strain CHS5, hits give low values 1 | locus YLR342W, strain FKS1 (second series), hits give low values 1.07 | locus YLR342W, strain FKS1, hits give low values 0.958 | locus YLR357W, strain rsc2, hits give low values 0.963 | locus YLR370C, strain arc18, hits give low values 0.957 | locus YLR371W, strain rom2, hits give low values 0.945 | locus YLR384C, strain iki3, hits give low values 0.988 | locus YLR418C, strain cdc73, hits give low values 1.01 | locus YML016C, strain PPZ1, hits give low values 1.02 | locus YML032C, strain rad52, hits give low values 0.986 | locus YML120C, strain ndi1, hits give low values 0.991 | locus YML124C, strain tub3, hits give low values 0.978 | locus YMR058W, strain fet3, hits give low values 0.968 | locus YMR078C, strain ctf18, hits give low values 0.963 | locus YMR125W, strain sto1, hits give low values 0.917 | locus YMR129W, hits give low values 0.96 | locus YMR205C, strain PFK2, hits give low values 0.931 | locus YMR223W, strain ubp8, hits give low values 0.981 | locus YMR231W, strain pep5, hits give low values 0.967 | locus YMR307W, strain GAS1, hits give low values 1.13 | locus YNL067W, strain RPL9B, hits give low values 1.05 | locus YNL071W, strain lat1, hits give low values 0.987 | locus YNL153C, strain GIM3, hits give low values 1.07 | locus YNL183C, strain NPR1, hits give low values 0.97 | locus YNL209W, strain ssb2, hits give low values 0.965 | locus YNL233W, strain BNI4, hits give low values 1.06 | locus YNL248C, strain rpa49, hits give low values 1.01 | locus YNL250W, strain rad50, hits give low values 0.983 | locus YNL271C, strain bni1, hits give low values 0.968 | locus YNL298W, strain CLA4, hits give low values 0.972 | locus YNL307C, strain MCK1, hits give low values 0.999 | locus YNL322C, strain KRE1 (second series), hits give low values 0.971 | locus YNL322C, strain KRE1, hits give low values 1.01 | locus YNR049C, strain mso1, hits give low values 0.978 | locus YNR052C, strain pop2, hits give low values 0.975 | locus YOL006C, strain TOP1, hits give low values 1.08 | locus YOL012C, strain htz1 0.943 | locus YOL147C, strain pex11, hits give low values 0.995 | locus YOR001W, strain rrp6, hits give low values 1.03 | locus YOR061W, strain CKA2, hits give low values 1.01 | locus YOR069W, strain VPS5, hits give low values 1 | locus YOR070C, strain gyp1, hits give low values 0.999 | locus YOR080W, strain dia2, hits give low values 0.973 | locus YOR083W, strain WHI5, hits give low values 1.02 | locus YOR106W, strain vam3, hits give low values 1 | locus YOR136W, strain idh2, hits give low values 1.01 | locus YOR144C, strain elg1, hits give low values 0.996 | locus YOR184W, strain ser1, hits give low values 1.01 | locus YOR231W, strain MKK1, hits give low values 0.98 | locus YOR265W, strain rbl2, hits give low values 0.946 | locus YOR270C, strain vph1, hits give low values 0.989 | locus YOR290C, strain snf2, hits give low values 0.917 | locus YOR316C, strain cot1, hits give low values 0.971 | locus YPL051W, strain arl3, hits give low values 1.01 | locus YPL055C, strain LGE1, hits give low values 1.06 | locus YPL078C, strain atp4, hits give low values 0.988 | locus YPL106C, strain sse1, hits give low values 0.959 | locus YPL240C, strain hsp82, hits give low values 0.977 | locus YPL256C, strain CLN2, hits give low values 1.01 | locus YPR119W, strain clb2, hits give low values 0.987 | locus YPR141C, strain kar3, hits give low values 0.983 | locus YPR163C, strain tif3, hits give low values 0.989 | locus YPR167C, strain met16, hits give low values 0.975 | strain wtn01, hits give low values 0.989
